# Reference: PubChem BioAssay AID504329 (Southern Research Specialized Biocontainment Screening …, 2011)
# About 1,000 (0.29%) of roughly 340,000 compounds were called active. No stated cut-off is given here; in the data, inconclusive means inhibition above about 27% without an active follow-up result; inactive means below that. Only a sample is shown. Measured potencies and affinities stand elsewhere.
# Assay: NS1A inhibition, H1N1 influenza, cell based functional assay (AID 504329)
# Conditions: percent inhibition, at 12.5 µM, stronger effect = higher value
row,Compound,inhibition
1,CN(C(=O)CN1C(=O)c2cc(Cl)c(Cl)cc2C1=O)C1CCS(=O)(=O)C1 (stereo unspecified),-4.84% (inactive)
2,Cn1nc([N+](=O)[O-])c(C(C#N)c2nc3ccccc3n2C)c(Cl)c1=O (stereo unspecified),3.66% (inactive)
3,Cn1nc([N+](=O)[O-])c(C(C#N)c2ccccn2)c(Cl)c1=O (stereo unspecified),7.2% (inactive)
4,CCn1nc([N+](=O)[O-])c(C(C#N)c2nc3ccccc3n2C)c(Cl)c1=O (stereo unspecified),0.82% (inactive)
5,CCCn1nc([N+](=O)[O-])c(C(C#N)c2nc3ccccc3o2)c(Cl)c1=O (stereo unspecified),17.6% (inactive)
6,Cc1cc(C)cc(NC(=O)C(OC(=O)c2sccc2C)c2ccccc2)c1 (stereo unspecified),-3.16% (inactive)
7,COc1ccc(S(=O)(=O)N2CCCC2C(=O)NCc2ccccc2Cl)cc1 (stereo unspecified),-6.48% (inactive)
8,CC1(C)CC(=O)C2=C(C1)OC(=O)CC2c1cccs1 (stereo unspecified),-6.75% (inactive)
9,CCN(CC)S(=O)(=O)c1ccc(Cl)c(NC(=O)COC(=O)c2c(C)noc2C)c1,-8.29% (inactive)
10,COc1ccc2nc(SC(C)C(=O)NCC(=O)Nc3ccc(F)c(F)c3F)[nH]c2c1 (stereo unspecified),-9.36% (inactive)
11,C/C(=N\NC(=O)CN1CCN(Cc2ccccc2)CC1)c1cccs1,0.29% (inactive)
12,O=C(CNC(=O)c1ccccc1F)OCCCOC(=O)CNC(=O)c1ccccc1F,-5.51% (inactive)
13,NC(=O)COC(=O)/C=C/c1ccc(S(=O)(=O)N2CCCCCC2)cc1,5.4% (inactive)
14,C[C@H]1CCC[C@]2(O[C@H](CCO)C[C@@H](O)[C@@H]2O)O1,-6.34% (inactive)
15,Cc1nc(C(F)(F)F)c(C(=O)N/N=C(\N)c2cccnc2)s1,-4.6% (inactive)
16,Cc1nc(C(F)(F)F)c(C(=O)NC(=O)Nc2ccccc2)s1,-2.55% (inactive)
17,COc1ccccc1Oc1ncnc2c1cnn2-c1ccccc1,-2.97% (inactive)
18,CCOC(=O)N1CCc2c(sc(NC(=O)C3COc4ccccc4O3)c2C(N)=O)C1 (stereo unspecified),-11.4% (inactive)
19,C#CCOCCOCCOCCNc1nc(N2CCN(C(=O)CCCCCCCCCCNC(=O)[C@H]([C@@H](C)CC)n3cc(CCCCN=C(N)N)nn3)CC2)nc(N2CCN(C(=O)CCCCCCCCCCNC(=O)[C@H](CO)n3cc(CCCSC)nn3)CC2)n1,-16.7% (inactive)
20,C#CCOCCOCCOCCNc1nc(N2CCN(C(=O)CCCCCCCCCCNC(=O)[C@H]([C@@H](C)CC)n3cc(CCCCCN)nn3)CC2)nc(N2CCN(C(=O)CCCCCCCCCCNC(=O)[C@H](CO)n3cc(CCCCCN)nn3)CC2)n1,22.1% (inactive)
21,O=C(COC(=O)c1ccc2ncsc2c1)NC(=O)c1ccccc1,-8.75% (inactive)

row,Compound,inhibition
1,N#CC(c1ccccc1)c1cnccn1 (stereo unspecified),-11% (inactive)
2,COc1ccccc1N/N=C/c1c(CO)cnc(C)c1O,2.27% (inactive)
3,Cc1ncc(CO)c(/C=N/NC(=S)Nc2ccc(C(C)C)cc2)c1O,11.8% (inactive)
4,Cc1ncc(CO)c(/C=N/Nc2cccc(Cl)n2)c1O,-2.98% (inactive)
5,Oc1ccc(/C=N/Nc2ccc(C(F)(F)F)cn2)cc1,13.7% (inactive)
6,Cc1ncc(CO)c(/C=N/NC(=S)Nc2ccc(Cl)c(Cl)c2)c1O,2.53% (inactive)
7,COc1cc(/C=N/Nc2ccc(C(F)(F)F)cn2)cc(OC)c1O,-10.9% (inactive)
8,COc1ccccc1N(C(=O)c1ccco1)C(C(=O)NC1CCCCC1)c1cc(OC)c(OC)c(OC)c1 (stereo unspecified),7.04% (inactive)
9,CC(C)=C1C2CCC1C1C(=O)N(NC(=O)COc3ccc(C(C)(C)C)cc3)C(=O)C21 (stereo unspecified),4.52% (inactive)
10,Cc1ccc(-c2nnn(CCOc3cccc(Br)c3)n2)cc1,-6.07% (inactive)
11,c1ccc2nc3[nH]cnc3nc2c1,1.88% (inactive)
12,COc1ccc(NC(=O)CC2(CC(=O)N3CCOCC3)CCCC2)cc1Cl,-1.17% (inactive)
13,CC1CC(C)CN(S(=O)(=O)c2ccc(C(=O)Nc3nnc(C4CC4)o3)cc2)C1 (stereo unspecified),-2.79% (inactive)
14,CC(C)(C)NC(=O)C(c1ccccc1F)N(Cc1ccco1)C(=O)c1csnn1 (stereo unspecified),-1.84% (inactive)
15,O=C(O)C(c1ccccc1)N1C(=O)/C(=C\c2ccc(O)c(O)c2)SC1=S (stereo unspecified),10.8% (inactive)
16,COc1ccc([N+](=O)[O-])cc1/C=N/Nc1nn[nH]n1,-3.63% (inactive)
17,O=S1(=O)N=C(N/N=C/c2ccco2)c2ccccc21,-20% (inactive)
18,Cc1ccccc1/C=N/Nc1nc2ccccc2[nH]1,-2.18% (inactive)
19,O=S1(=O)N=C(N/N=C/c2cccs2)c2ccccc21,3.71% (inactive)
20,Cc1nc2ccc(C(=O)N/N=C/c3cc([N+](=O)[O-])ccc3O)cc2[nH]1,19% (inactive)
21,Oc1ccccc1/C=N/Nc1nn[nH]n1,-4.08% (inactive)

row,Compound,inhibition
1,COc1ccc(O)c(/C=N/Nc2nc3ccccc3[nH]2)c1,-13.2% (inactive)
2,C(=N\Nc1nc2ccccc2[nH]1)/c1ccc2ncccc2c1,-2.83% (inactive)
3,Cc1ccc(C(=O)N2CCN(c3ccccc3Cl)CC2)cc1[N+](=O)[O-],-8.39% (inactive)
4,COCCn1c(-c2ccc(SC)cc2)nc2c1c(=O)[nH]c(=O)n2CC(C)C,6.85% (inactive)
5,Cc1ccc(C)c(OC(C)C(=O)Nc2nccs2)c1 (stereo unspecified),-0.26% (inactive)
6,Cc1ccc(S(=O)(=O)N[C@H](C(=O)OCC(=O)NC(=O)Nc2ccc3c(c2)OCCO3)C(C)C)cc1,-8.36% (inactive)
7,CC(=O)Nc1ccc(NC(=O)C(C)OC(=O)C(C)SCC(=O)Nc2ccc(C)cc2)cc1 (stereo unspecified),-10.9% (inactive)
8,N#Cc1ccccc1S(=O)(=O)N1CCN(CC(=O)Nc2ccccc2C(=O)NC2CC2)CC1,-1.3% (inactive)
9,Fc1ccc(-c2csc(-c3ccccn3)n2)cc1F,-3.95% (inactive)
10,Cc1ccc2ccc3cccc4ccc1c2c34,-18.9% (inactive)
11,COc1cnc(-c2ccccn2)nc1Sc1ccc(F)cc1,6.63% (inactive)
12,O=[N+]([O-])c1ccc(O)c(/C=N/Nc2ccccc2Cl)c1,-14.4% (inactive)
13,O=[N+]([O-])c1cccc(/C=N/NC2=NS(=O)(=O)c3ccccc32)c1,-4.67% (inactive)
14,O=[N+]([O-])c1ccc(/C=N/NC2=NS(=O)(=O)c3ccccc32)cc1,1.07% (inactive)
15,O=[N+]([O-])c1ccc(/C=N/Nc2ccccn2)cc1,-3.42% (inactive)
16,O=[N+]([O-])c1cc(Cl)cc(/C=N/Nc2nc3ccccc3s2)c1O,3.56% (inactive)
17,O=[N+]([O-])c1cccc(/C=N/Nc2ccccn2)c1,0.08% (inactive)
18,O=[N+]([O-])c1ccc(Cl)cc1C=NNc1ccccn1,-1.7% (inactive)
19,O=[N+]([O-])c1ccc(NN=Cc2cc(Br)ccc2O)nc1,6.5% (inactive)
